The other results are listed elsewhere or left out. Activity calls are given as the source filed them.
Experiments:
[1] = target: Inward rectifier potassium channel 2 (Mus musculus) (UniProt P35561); assay: inhibition of Kir2.1 inward rectifier potassium flux – cell-based, FluxOR thallium flux, duplicate, confirmation (AID 2032); conditions: Kir2.1-expressing cells, FluxOR thallium flux fluorescence, at 10 µM; hits give low values
[2] = parental HEK293 cell activity, no Kir2.1 – FluxOR thallium flux, duplicate, single concentration, counter-screen for Kir2.1 inhibitor project, confirmation (AID 2105;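 active means dye signal at least 3 control SD above or below untreated wells in both duplicates, raw fluorescence within 3, either direction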;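 on FluxOR signal as % of negative control (100 = no effect): percent is based on the flux ratio of peak minus minimum fluorescence over baseline F0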); conditions: parental HEK293 cells, FluxOR thallium flux fluorescence, at 10 µM; 0% = unstimulated blank wells
[3] = parental CHO-K1 cell activation, no KCNQ2 – FluxOR thallium flux, duplicate, counter-screen for KCNQ2 potentiator project, confirmation (AID 2282;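 active means signal rise of at least 3 SD above the untreated control mean, in both duplicate wells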;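 further: counter screen of KCNQ2 potentiator hits so any rise reflects channel-independent effects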); conditions: parental CHO-K1 cells, FluxOR thallium flux fluorescence; at 10 µM; hits give high values; zero = vehicle mean+3SD, 100% = vehicle-minus-blank window
[4] = target: Potassium voltage-gated channel subfamily KQT member 1 (Homo sapiens) (UniProt P51787); assay: KCNQ1 activation in stable CHO cells – cell-based, FluxOR thallium flux, selectivity assay for KCNQ2 potentiator project, confirmation (AID 2283;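 active means fluorescence ratio rise of at least 3 SD of vehicle wells above their mean, in both replicate wells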;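 further: 0% = vehicle mean plus 3 SD and 100% = vehicle minus unstimulated blank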); conditions: FluxOR thallium flux fluorescence, at 10 µM, hits give high values, beyond 3SD, as % of vehicle-control signal
Chain of Potassium voltage-gated channel subfamily KQT member 1 (Homo sapiens) (P51787 whole entry, looked up): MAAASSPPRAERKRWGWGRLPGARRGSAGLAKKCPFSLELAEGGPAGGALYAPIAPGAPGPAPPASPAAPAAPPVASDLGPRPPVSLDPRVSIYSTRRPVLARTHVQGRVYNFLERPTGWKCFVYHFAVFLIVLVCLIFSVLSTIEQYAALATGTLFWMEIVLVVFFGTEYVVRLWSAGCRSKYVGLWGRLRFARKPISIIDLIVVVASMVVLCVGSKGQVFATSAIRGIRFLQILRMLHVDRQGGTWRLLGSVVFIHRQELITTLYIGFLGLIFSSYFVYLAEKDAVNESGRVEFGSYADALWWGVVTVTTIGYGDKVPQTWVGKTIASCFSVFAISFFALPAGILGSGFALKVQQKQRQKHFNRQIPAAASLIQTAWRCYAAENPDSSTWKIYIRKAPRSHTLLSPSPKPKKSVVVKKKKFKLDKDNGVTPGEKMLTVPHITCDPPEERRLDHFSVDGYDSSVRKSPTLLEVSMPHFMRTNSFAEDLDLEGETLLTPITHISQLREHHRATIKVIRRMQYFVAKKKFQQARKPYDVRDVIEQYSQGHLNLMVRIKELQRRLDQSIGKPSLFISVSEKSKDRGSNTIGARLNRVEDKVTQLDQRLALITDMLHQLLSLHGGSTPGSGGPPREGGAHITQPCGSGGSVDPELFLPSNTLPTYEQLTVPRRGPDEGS

[5] = target: Potassium voltage-gated channel subfamily KQT member 2 (Rattus norvegicus) (UniProt O88943); assay: KCNQ2 potassium channel activity enhancers – cell-based, CHO, FluxOR thallium flux, duplicate, confirmation (AID 2287;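 active means fluorescence ratio rising 3 SD or more over the vehicle control mean in both replicates, plus primary screen hit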;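 further: peak minus minimum thallium fluorescence divided by baseline after K/Tl stimulus; 0% = vehicle mean plus 3 SD and 100% = vehicle minus unstimulated blank difference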); conditions: CHO-KCNQ2 cells, FluxOR thallium flux fluorescence; at 10 µM; hits give high values
[6] = target: Inward rectifier potassium channel 2 (Mus musculus) (UniProt P35561); assay: PubChem AID 2345; conditions: HEK293 Kir2.1, FluxOR thallium flux fluorescence; at 10 µM; hits give high values;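 further: 0% = vehicle mean plus 3 SD and 100% = vehicle minus no-stimulus blank window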
[7] = target: Potassium voltage-gated channel subfamily KQT member 2 (Rattus norvegicus) (UniProt O88943); assay: W236L mutant KCNQ2 current enhancers – cell-based, rat KCNQ2 W236L, CHO, automated patch clamp, mechanism study for KCNQ2 potentiator project (AID 2558;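 active means current increase at least 3 SD of the untreated controls above them in both duplicate recordings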); conditions: at 25 µM
[8] = target: Short transient receptor potential channel 4 (Mus musculus) (UniProt Q9QUQ5); assay: DAMGO-gated TRPC4 membrane potential modulation – cell-based, second specificity screen, HEK293 TRPC4/mu-opioid, selectivity assay for TRPC6 inhibitor project, confirmation (AID 2776;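 active means compounds whose fluorescence signal differed from control wells by over 3 SD, either direction, in both duplicate plates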); conditions: HEK293 TRPC4/MOR, membrane potential dye fluorescence, at 10 µM, channel activated by saturating DAMGO dose; hits give high values
Chain of Short transient receptor potential channel 4 (Mus musculus) (Q9QUQ5 whole entry, looked up): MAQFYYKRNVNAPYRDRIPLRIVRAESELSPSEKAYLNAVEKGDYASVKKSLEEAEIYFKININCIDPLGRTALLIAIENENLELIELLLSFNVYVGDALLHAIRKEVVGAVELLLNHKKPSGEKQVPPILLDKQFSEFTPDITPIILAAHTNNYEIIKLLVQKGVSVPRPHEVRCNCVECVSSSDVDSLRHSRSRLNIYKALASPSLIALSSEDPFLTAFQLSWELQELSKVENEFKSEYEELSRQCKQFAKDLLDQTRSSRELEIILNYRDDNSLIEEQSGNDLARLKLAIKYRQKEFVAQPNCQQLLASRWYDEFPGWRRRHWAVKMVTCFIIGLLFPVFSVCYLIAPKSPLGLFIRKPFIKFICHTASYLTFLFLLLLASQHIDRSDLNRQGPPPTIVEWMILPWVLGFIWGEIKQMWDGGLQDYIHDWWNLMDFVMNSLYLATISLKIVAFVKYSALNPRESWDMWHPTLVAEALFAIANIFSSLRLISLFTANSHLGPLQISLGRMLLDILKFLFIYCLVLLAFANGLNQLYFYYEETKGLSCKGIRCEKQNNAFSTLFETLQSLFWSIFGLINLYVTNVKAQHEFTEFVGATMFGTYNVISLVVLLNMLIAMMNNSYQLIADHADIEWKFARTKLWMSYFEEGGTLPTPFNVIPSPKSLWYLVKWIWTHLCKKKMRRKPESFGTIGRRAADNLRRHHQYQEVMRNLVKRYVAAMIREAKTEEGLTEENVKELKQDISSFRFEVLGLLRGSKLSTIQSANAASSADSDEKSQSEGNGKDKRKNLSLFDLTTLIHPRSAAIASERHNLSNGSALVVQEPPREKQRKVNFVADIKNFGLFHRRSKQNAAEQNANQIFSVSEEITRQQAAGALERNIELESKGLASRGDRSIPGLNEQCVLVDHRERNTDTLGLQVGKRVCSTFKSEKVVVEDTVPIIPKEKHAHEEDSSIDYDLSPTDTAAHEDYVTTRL

[9] = system: transient receptor potential cation channel C4 (TRPC4), mouse; assay: membrane potential change in TRPC4 cells – cell-based, HEK293 TRPC4/mu-opioid, membrane potential dye, selectivity assay for TRPC6 inhibitor project, confirmation (AID 2777;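 active means rise or fall in signal beyond 3 SD of buffer-only wells in both replicate plates, either sign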;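 further: integrated kinetic ratio of fluorescence range over baseline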); conditions: membrane potential fluorescence, at 10 µM
[10] = parental HEK293 depolarization signal interference – cell-based, second counter screen, counter-screen for TRPC6 inhibitor project, confirmation (AID 2779;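 active means membrane potential signal moving either way by over 3 SD of the maximum-effect control, in both duplicate plates, meaning non-specific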); conditions: parental HEK293 membrane potential dye fluorescence; at 10 µM; maximal acetylcholine challenge after compound addition
[11] = nonspecific voltage dye signal in HEK293 – cell-based, parental HEK293, counter-screen for TRPC6 inhibitor project, confirmation (AID 2780;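 active means membrane potential signal shifting up or down by more than 3 SD of buffer-only wells, on both duplicate plates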;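 on membrane potential signal change: plate controls were buffer EC0 wells for no effect and acetylcholine ECmax wells for full effect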); conditions: parental HEK293 membrane potential dye fluorescence; at 10 µM
[12] = target: Short transient receptor potential channel 6 (Mus musculus) (UniProt Q61143); assay: blockers of TRPC6 cation channel activity – HEK293 cells, membrane potential dye, duplicate, confirmation (AID 488960;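 active means fluorescence ratio falls more than 5 SD below the full-stimulation control mean, in both duplicate runs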); conditions: ACh-evoked depolarization, at 10 µM; hits give high values
Chain of Short transient receptor potential channel 6 (Mus musculus) (Q61143 whole entry, looked up): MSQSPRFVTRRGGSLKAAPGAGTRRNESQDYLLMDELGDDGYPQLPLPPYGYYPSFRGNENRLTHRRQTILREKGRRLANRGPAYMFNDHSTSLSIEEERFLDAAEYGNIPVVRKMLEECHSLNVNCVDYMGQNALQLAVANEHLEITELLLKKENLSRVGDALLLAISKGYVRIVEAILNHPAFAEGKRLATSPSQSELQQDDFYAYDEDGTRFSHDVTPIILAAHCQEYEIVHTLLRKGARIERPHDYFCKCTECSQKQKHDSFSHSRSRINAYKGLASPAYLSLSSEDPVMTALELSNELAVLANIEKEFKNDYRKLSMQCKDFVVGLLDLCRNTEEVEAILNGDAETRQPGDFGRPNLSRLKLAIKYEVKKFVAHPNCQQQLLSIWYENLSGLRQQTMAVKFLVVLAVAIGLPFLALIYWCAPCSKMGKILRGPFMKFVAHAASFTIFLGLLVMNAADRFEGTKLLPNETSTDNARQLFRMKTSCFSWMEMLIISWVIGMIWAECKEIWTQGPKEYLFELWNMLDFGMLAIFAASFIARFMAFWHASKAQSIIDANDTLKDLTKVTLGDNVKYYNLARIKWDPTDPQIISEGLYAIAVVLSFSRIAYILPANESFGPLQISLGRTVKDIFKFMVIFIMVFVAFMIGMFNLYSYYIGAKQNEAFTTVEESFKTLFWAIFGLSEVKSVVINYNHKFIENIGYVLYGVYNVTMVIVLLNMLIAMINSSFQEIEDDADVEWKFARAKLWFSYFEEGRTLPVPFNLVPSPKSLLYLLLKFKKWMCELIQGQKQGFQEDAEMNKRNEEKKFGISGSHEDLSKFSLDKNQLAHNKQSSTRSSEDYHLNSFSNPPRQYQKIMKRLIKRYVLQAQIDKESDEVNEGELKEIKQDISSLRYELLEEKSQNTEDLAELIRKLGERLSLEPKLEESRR

[13] = target: Short transient receptor potential channel 6 (Mus musculus) (UniProt Q61143); assay: mouse TRPC6 channel activators, confirmation, HEK293 cells, membrane potential dye, duplicate (AID 488961;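 active means ratio signal rise beyond 5 SD above unstimulated control wells' mean, seen in both duplicate runs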); conditions: HEK293-TRPC6 membrane potential dye fluorescence, FDSS, at 10 µM; hits give high values
[14] = nonspecific flux increase, KCNQ1-free cells – parental CHO cells, counter-screen for KCNQ1 potentiator project (AID 493006;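 active means duplicate-averaged activation above buffer control mean plus 5 SD of those controls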;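 further: fluorescence ratio of max minus min over baseline after K+ and Tl+ depolarization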); conditions: parental CHO-K1 cells, FluxOR thallium flux, at 10 µM; hits give high values
[15] = target: Potassium voltage-gated channel subfamily KQT member 1 (Homo sapiens) (UniProt P51787); assay: enhancement of KCNQ1 channel thallium flux – FluxOR thallium flux, CHO cells, duplicates, confirmation (AID 493007;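 active means potentiation averaged over duplicate wells exceeding buffer-only control mean by more than 3 SD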;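 further: 0% = buffer-only wells and 100% = R-L3 activator control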); conditions: KCNQ1 cell line, FluxOR thallium flux fluorescence, at 10 µM; hits give high values, % of reference activator effect, buffer zero
[16] = target: Potassium voltage-gated channel subfamily KQT member 2 (Rattus norvegicus) (UniProt O88943); assay: KCNQ2 thallium flux enhancement – KCNQ2-CHO-K1 cells, selectivity assay for KCNQ1 potentiator project (AID 493009;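 active means mean duplicate potentiation above the buffer control mean plus 5 SD of buffer wells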;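 further: assay conditions were tuned for KCNQ1 rather than KCNQ2 modulators; signal is max minus min fluorescence divided by baseline after thallium stimulus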); conditions: FluxOR thallium flux fluorescence, at 10 µM; hits give high values, scaled: buffer 0, activator control 100
[17] = target: Potassium voltage-gated channel subfamily KQT member 1 (Homo sapiens) (UniProt P51787); assay: KCNQ1 activators by electrophysiology – IonWorks patch clamp, KCNQ1-CHO cells, orthogonal assay for KCNQ1 potentiator project, confirmation (AID 493184;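 active means current rise at least 3 SD above the untreated control mean in each of two repeat wells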); conditions: automated patch clamp current, at 10 µM; hits give high values
[18] = target: Potassium voltage-gated channel subfamily KQT member 1 (Homo sapiens) (UniProt P51787); assay: blockers of human KCNQ1 channel – cell-based, Tl flux, duplicate, confirmation (AID 588353;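 active means primary screen active, with duplicate mean exceeding buffer control mean plus 3 SD of buffer wells, cut at about 28% in these data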;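 further: 0% = buffer control ratio and 100% = XE991 inhibitor control ratio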); conditions: KCNQ1 cell line, FluxOR thallium flux fluorescence; at 10 µM; hits give high values
[19] = nonspecific activity in CHO-K1 cells without KCNQ1 – parental CHO cells, Tl flux, counter-screen for KCNQ1 inhibitor project (AID 588366;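 active means mean of duplicate thallium-flux fluorescence ratios in parental host cells more than 5 SD below the buffer control mean, cut at about 0.38 in these data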;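 further: ratio is peak minus minimum fluorescence divided by baseline fluorescence; actives read low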); conditions: parental CHO-K1, FluxOR thallium flux fluorescence ratio; at 10 µM; hits give low values; zero means no signal rise above baseline
[20] = target: Potassium voltage-gated channel subfamily KQT member 2 (Rattus norvegicus) (UniProt O88943); assay: block of rat KCNQ2 potassium channel – cell-based, selectivity assay for KCNQ1 inhibitor project (AID 651746;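 active means mean percent inhibition of the KCNQ2 thallium signal more than 5 SD above the buffer-only control wells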;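 further: 0% = buffer control wells and 100% = XE-991 inhibitor control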); conditions: KCNQ2 cells, FluxOR thallium flux fluorescence, at 10 µM; hits give high values
[21] = target: Potassium voltage-gated channel subfamily E member 1 (Homo sapiens) + Potassium voltage-gated channel subfamily KQT member 1 (Homo sapiens) (UniProt P15382+P51787); assay: block of human IKs channel complex – CHO-K1 cells, thallium flux, FluxOR, selectivity assay for KCNQ1 inhibitor project (AID 652147;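 active means mean percent inhibition of duplicate wells above the buffer-only control mean plus 3 SD of those controls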); conditions: KCNQ1/KCNE1 cells, FluxOR thallium flux fluorescence; at 10 µM
Chain of Potassium voltage-gated channel subfamily E member 1 (Homo sapiens) + Potassium voltage-gated channel subfamily KQT member 1 (Homo sapiens) (P51787 whole entry, looked up): as the sequence (P51787 whole entry, looked up) above

Chain of Inward rectifier potassium channel 2 (Mus musculus) (P35561 whole entry, looked up): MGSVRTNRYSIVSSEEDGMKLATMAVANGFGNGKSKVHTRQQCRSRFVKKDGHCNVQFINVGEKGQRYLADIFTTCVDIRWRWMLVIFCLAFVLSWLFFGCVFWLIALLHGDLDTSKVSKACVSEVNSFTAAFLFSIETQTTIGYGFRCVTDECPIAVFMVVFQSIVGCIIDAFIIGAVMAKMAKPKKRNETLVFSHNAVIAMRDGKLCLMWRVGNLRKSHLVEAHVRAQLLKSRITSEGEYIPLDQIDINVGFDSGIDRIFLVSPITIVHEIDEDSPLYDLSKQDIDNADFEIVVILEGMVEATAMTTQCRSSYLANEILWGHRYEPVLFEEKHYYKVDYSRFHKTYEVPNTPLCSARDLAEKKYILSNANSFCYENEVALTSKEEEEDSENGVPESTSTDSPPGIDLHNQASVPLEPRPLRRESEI

O=C(NNC1=C(C(=O)C(F)(F)F)CCC1)c1ccncc1
inactive: outcome [1] | outcome [2] | activity increase over 3SD of controls [3] -5.7% | activation over 3SD threshold [4] -11.4% | activity over 3SD threshold [6] -36.3% | outcome [7]
active: potentiation, less the hit threshold [5] 1.3%

N=c1c2c(-c3ccccc3)c(-c3ccccc3)n(Cc3ccccc3)c2ncn1CCCO
inactive: outcome [2] | outcome [8] | outcome [9] | outcome [10] | outcome [11] | outcome [12] | outcome [13]
active: Tl flux remaining, % of negative control (hits give low values) [1] 37%

Oc1c(Cl)cc(Cl)cc1/C=N/c1ncn[nH]1
active: potentiation, less the hit threshold [5] 37.8% | activation [14] 232% | potentiation [15] 41.5% | potentiation [16] 156%
inactive: outcome [1] | outcome [2] | activity increase over 3SD of controls [3] -13.3% | activation over 3SD threshold [4] -9.2% | activity over 3SD threshold [6] -28.1% | outcome [7] | outcome [17]

Cc1cccc(NC(=S)NC(=O)c2ccc(Br)o2)c1
inactive: outcome [1] | activity increase over 3SD of controls [3] -7% | activation over 3SD threshold [4] -15.7% | activity over 3SD threshold [6] -35.5% | outcome [7] | outcome [17]
active: FluxOR signal as % of negative control (100 = no effect) [2] 170% | potentiation, less the hit threshold [5] 35.5% | activation [14] 204% | potentiation [15] 72% | potentiation [16] 272%

CCCc1nc2sc3c(c2c(=O)n1NC(=O)CCCl)CCCC3
active: activation over 3SD threshold [4] 28.9% | potentiation, less the hit threshold [5] 69.9%
inactive: outcome [1] | outcome [2] | activity increase over 3SD of controls [3] -7% | activity over 3SD threshold [6] -17.7% | outcome [7]

Cc1ccc2nc(C)c3c(c2c1)N(c1ccccc1)CC3
inactive: outcome [2] | outcome [9] | outcome [10] | outcome [12] | outcome [13] | fluorescence ratio (Tl flux) [19] 0.419 | outcome [21]
active: Tl flux remaining, % of negative control (hits give low values) [1] 27.5% | inhibition [8] 32% | membrane potential signal change [11] -212% | inhibition [18] 46% | inhibition [20] 83.7%

Cc1cccc(NC(=O)CSC(N)=O)c1C
active: potentiation, less the hit threshold [5] 56.1%
inactive: outcome [1] | outcome [2] | activity increase over 3SD of controls [3] -5% | activation over 3SD threshold [4] -15.2% | activity over 3SD threshold [6] -46.1% | outcome [7]

Cc1ccc(/C=N/NC(=O)c2cc3ccccc3cc2O)o1
active: FluxOR signal as % of negative control (100 = no effect) [2] 414% | activity increase over 3SD of controls [3] 42.5% | potentiation, less the hit threshold [5] 69% | activation [14] 482% | potentiation [15] 140% | potentiation [16] 506%
inactive: outcome [1] | activation over 3SD threshold [4] -6.4% | activity over 3SD threshold [6] -20.1% | outcome [7] | outcome [17]

Source: PubChem BioAssay
